Experiment [1] in a line: NCI Yeast Anticancer Drug Screen. Data for the rad50 strain (AID 155).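 Note: 0% = growth of vehicle-only cultures of the same strain.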 As to conditions: S. cerevisiae rad50 strain growth inhibition, stronger effect = higher value. A digest of the protocol: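 Vehicle-treated cultures provide the reference for the growth inhibition reported for compound-exposed, repair-deficient yeast.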
Experiment [2] is described as follows: NCI Yeast Anticancer Drug Screen. Data for the mec2-1 strain (AID 157). Conditions: S. cerevisiae mec2-1 strain, stronger effect = higher value. A digest of the protocol: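 Vehicle-treated cultures served as reference for growth inhibition of compound-exposed mec2-1 yeast.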
A short description of experiment [3]: NCI Yeast Anticancer Drug Screen. Data for the sgs1 mgt1 strain (AID 161).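 Note: 0% = growth of cultures given vehicle only.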 As to conditions: S. cerevisiae sgs1 mgt1 strain, stronger effect = higher value. In a few lines:
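Mutant yeast exposed to compound; growth scored against vehicle-only wells.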

The nature of experiment [4]: NCI Yeast Anticancer Drug Screen. Data for the cln2 rad14 strain (AID 165).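 Note: 0% = growth equal to vehicle treated cultures.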 Conditions: S. cerevisiae cln2 rad14 strain, stronger effect = higher value. A digest of the protocol: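 Each compound was tested on cln2 rad14 yeast. Inhibition of growth was calculated against vehicle-exposed controls.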
Experiment [5] in a line: NCI Yeast Anticancer Drug Screen. Data for the bub3 strain (AID 167). As to conditions: S. cerevisiae bub3 mutant strain, stronger effect = higher value. A digest of the protocol: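 Mutant yeast screening strain plus compound; vehicle-treated cultures serve as the 0% inhibition reference.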
Experiment [6] is described as follows: NCI Yeast Anticancer Drug Screen. Data for the mlh1 rad18 strain (AID 175). As to conditions: S. cerevisiae mlh1 rad18 strain growth inhibition, stronger effect = higher value. In a few lines: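 Vehicle-treated cultures served as the reference for growth inhibition in a yeast strain carrying DNA damage repair alterations exposed to each compound.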
Where [7] appears, read: at 5.0 µM (retest, dose inferred, filed as 0.5).
The mark [8] stands for this setting: at 50.0 µM (retest, dose inferred, filed as 5.0).

Each structure is given as a SMILES string. Values joined by “and” are separate entries in the source; they are usually repeats but may differ in a detail not shown here. Equal values may be shown once. The panel holds about 79,000 compounds, 15% with a hit somewhere; the sample as a whole holds those more often. Some compounds were tested as several samples or in several runs, with calls that do not always agree. Active and inactive are the calls of the source. Cut-off read from the data, not from the text of the source: active = growth inhibition above about 70%; inactive = the rest.

`CCC[CH2][Sn]1([CH2]CCC)[O]N=Cc2ccccc2[O]1`: the growth inhibition was 46% (inactive) in experiment [1] (setting [7]); 94% (active) in experiment [1] (setting [8]); 86.8% (active) in experiment [1] (at 50.0 µM); 50% (inactive) in experiment [2] (setting [7]); 97% (active) in experiment [2] (setting [8]); 90.5% (active) in experiment [2] (at 50.0 µM). Moreover, the growth inhibition in experiment [3] (setting [7]) is 79% (active); in experiment [3] (setting [8]), 98% (active); in experiment [3] (at 50.0 µM), 88.2% (active); in experiment [4] (setting [7]) it was 62% (inactive); in experiment [4] (setting [8]), 97% (active); in experiment [4] (at 50.0 µM), 87.1% (active). For the same compound, the growth inhibition in experiment [5] (setting [7]) is 85% (active); in experiment [5] (setting [8]), 98% (active); in experiment [5] (at 50.0 µM), 90.1% (active); in experiment [6] (setting [7]), 73% (active); in experiment [6] (setting [8]) it was 97% (active); in experiment [6] (at 50.0 µM) it was 88.3% (active).

Regarding `CC(=O)O[C@H]1C[C@@H]2OC3C=C(C)CCC3(C)[C@@]1(C)[C@@]21CO1` (some centres undefined), the growth inhibition in experiment [1] (setting [7]) was 99% (active); in experiment [1] (setting [8]), 99% (active); in experiment [1] (at 50.0 µM), 92.5% (active) and 18.9% (inactive); in experiment [2] (setting [7]), 100% (active); in experiment [2] (setting [8]), 100% (active); in experiment [2] (at 50.0 µM) it was 94.3% (active) and 1.7% (inactive). The growth inhibition in experiment [3] (setting [7]) is 99% (active); in experiment [3] (setting [8]), 99% (active); in experiment [3] (at 50.0 µM) it was 94% (active) and 32.1% (inactive); in experiment [4] (setting [7]) it was 99% (active); in experiment [4] (setting [8]), 99% (active); in experiment [4] (at 50.0 µM) it was 92.2% (active) and 6.4% (inactive). The growth inhibition in experiment [5] (setting [7]) is 99% (active); in experiment [5] (setting [8]), 99% (active); in experiment [5] (at 50.0 µM), 92.7% (active) and 2.9% (inactive); in experiment [6] (setting [7]), 99% (active); in experiment [6] (setting [8]) it was 99% (active); in experiment [6] (at 50.0 µM), 92.8% (active) and 17.9% (inactive).

Consider `CCN(CC)C(=S)S`, for which the growth inhibition in experiment [1] (setting [7]) was 66% (inactive); in experiment [1] (setting [8]), 99% (active); in experiment [1] (at 50.0 µM), 48.6% (inactive) and 99.3% (active); in experiment [2] (setting [7]) it was 66% (inactive); in experiment [2] (setting [8]) it was 99% (active); in experiment [2] (at 50.0 µM), 28% (inactive) and 99.5% (active). Moreover, the growth inhibition in experiment [3] (setting [7]) is 58% (inactive); in experiment [3] (setting [8]), 99% (active); in experiment [3] (at 50.0 µM), 34.9% (inactive) and 99.5% (active); in experiment [4] (setting [7]) it was 8% (inactive); in experiment [4] (setting [8]), 99% (active); in experiment [4] (at 50.0 µM), 21.3% (inactive) and 98.8% (active). Further, the growth inhibition in experiment [5] (setting [7]) is 65% (inactive); in experiment [5] (setting [8]), 99% (active); in experiment [5] (at 50.0 µM) it was 8.05% (inactive) and 99.5% (active); in experiment [6] (setting [7]), 75% (active); in experiment [6] (setting [8]), 99% (active); in experiment [6] (at 50.0 µM) it was 26.8% (inactive) and 99.5% (active).

For `COC([CH2][Hg][n]1cnc2c1c(=O)n(C)c(=O)n2C)CN1C(=O)c2ccccc2S1(=O)=O` (centres undefined), the growth inhibition in experiment [1] (setting [7]) was 9% (inactive); in experiment [1] (setting [8]) it was 94% (active); in experiment [1] (at 50.0 µM), 96.8% (active); in experiment [2] (setting [7]) it was 20% (inactive); in experiment [2] (setting [8]), 84% (active); in experiment [2] (at 50.0 µM) it was 95.3% (active). Moreover, the growth inhibition in experiment [3] (setting [7]) was -2% (inactive); in experiment [3] (setting [8]), 89% (active); in experiment [3] (at 50.0 µM) it was 87.7% (active); in experiment [4] (setting [7]), -11% (inactive); in experiment [4] (setting [8]), 69% (inactive); in experiment [4] (at 50.0 µM), 87.2% (active). The growth inhibition in experiment [5] (setting [7]) is -1% (inactive); in experiment [5] (setting [8]), 89% (active); in experiment [5] (at 50.0 µM), 95.1% (active); in experiment [6] (setting [7]), -1% (inactive); in experiment [6] (setting [8]) it was 95% (active); in experiment [6] (at 50.0 µM) it was 97% (active).

Take `C[C@]12Cc3conc3C(O)=C1CC[C@@H]1C2CC[C@@]2(C)C1CC[C@@H]2O` (some centres undefined): the growth inhibition in experiment [1] (setting [7]) was 2% (inactive); in experiment [1] (setting [8]), 5% (inactive); in experiment [1] (at 50.0 µM) it was 81.3% (active); in experiment [2] (setting [7]), 0% (inactive); in experiment [2] (setting [8]), 0% (inactive); in experiment [2] (at 50.0 µM), 63.5% (inactive). The growth inhibition was 1% (inactive) in experiment [3] (setting [7]); 35% (inactive) in experiment [3] (setting [8]); 57.1% (inactive) in experiment [3] (at 50.0 µM); 1% (inactive) in experiment [4] (setting [7]); 24% (inactive) in experiment [4] (setting [8]); 55.2% (inactive) in experiment [4] (at 50.0 µM). In addition, the growth inhibition was -49% (inactive) in experiment [5] (setting [7]); 3% (inactive) in experiment [5] (setting [8]); 71.2% (active) in experiment [5] (at 50.0 µM); -1% (inactive) in experiment [6] (setting [7]); 15% (inactive) in experiment [6] (setting [8]); 78.2% (active) in experiment [6] (at 50.0 µM).

Turning to `O=C1[O][Hg][c]2cccc3cccc1c23`, the growth inhibition in experiment [1] (setting [7]) is 99% (active); in experiment [1] (setting [8]), 99% (active); in experiment [1] (at 50.0 µM), 98.3% (active); in experiment [2] (setting [7]) it was 100% (active); in experiment [2] (setting [8]), 99% (active); in experiment [2] (at 50.0 µM), 99% (active). Moreover, the growth inhibition in experiment [3] (setting [7]) was 99% (active); in experiment [3] (setting [8]), 99% (active); in experiment [3] (at 50.0 µM) it was 98.9% (active); in experiment [4] (setting [7]), 89% (active); in experiment [4] (setting [8]), 99% (active); in experiment [4] (at 50.0 µM), 98.2% (active). For the same compound, the growth inhibition was 100% (active) in experiment [5] (setting [7]); 58% (inactive) in experiment [5] (setting [8]); 98.2% (active) in experiment [5] (at 50.0 µM); 100% (active) in experiment [6] (setting [7]); 99% (active) in experiment [6] (setting [8]); 97.5% (active) in experiment [6] (at 50.0 µM).

In the case of `CCC[CH2][Sn]([CH2]CCC)([CH2]CCC)[O]C(=O)C[N+](C)(C)c1cc[c]([Hg][c]2ccc(N(C)C)cc2)cc1`, the growth inhibition was 99% (active) in experiment [1] (setting [7]); 99% (active) in experiment [1] (setting [8]); 98.6% (active) and 97.8% (active) in experiment [1] (at 50.0 µM); 100% (active) in experiment [2] (setting [7]); 100% (active) and 99% (active) in experiment [2] (setting [8]); 99.5% (active) in experiment [2] (at 50.0 µM). In addition, the growth inhibition in experiment [3] (setting [7]) is 100% (active); in experiment [3] (setting [8]) it was 98% (active) and 99% (active); in experiment [3] (at 50.0 µM), 99.1% (active) and 99.2% (active); in experiment [4] (setting [7]), 99% (active); in experiment [4] (setting [8]), 99% (active); in experiment [4] (at 50.0 µM) it was 98.4% (active) and 98.9% (active). The growth inhibition was 99% (active) in experiment [5] (setting [7]); 99% (active) in experiment [5] (setting [8]); 98.8% (active) and 99.1% (active) in experiment [5] (at 50.0 µM); 99% (active) in experiment [6] (setting [7]); 99% (active) in experiment [6] (setting [8]); 99% (active) and 99.2% (active) in experiment [6] (at 50.0 µM).

As for `Cc1ccc([PH+](c2ccc(C)cc2)c2ccc(C)cc2)cc1.Cc1ccc([PH+](c2ccc(C)cc2)c2ccc(C)cc2)cc1.[Cl][Hg][Cl]`, the growth inhibition in experiment [1] (setting [7]) was 98% (active); in experiment [1] (setting [8]), 95% (active); in experiment [1] (at 50.0 µM) it was 47.6% (inactive); in experiment [2] (setting [7]), 99% (active); in experiment [2] (setting [8]) it was 98% (active); in experiment [2] (at 50.0 µM), 97.2% (active). Further, the growth inhibition in experiment [3] (setting [7]) was 99% (active); in experiment [3] (setting [8]), 95% (active); in experiment [3] (at 50.0 µM) it was 99.5% (active); in experiment [4] (setting [7]), 93% (active); in experiment [4] (setting [8]), 96% (active); in experiment [4] (at 50.0 µM) it was 29.3% (inactive). Further, the growth inhibition was 98% (active) in experiment [5] (setting [7]); 95% (active) in experiment [5] (setting [8]); 99.3% (active) in experiment [5] (at 50.0 µM); 99% (active) in experiment [6] (setting [7]); 94% (active) in experiment [6] (setting [8]); 95.9% (active) in experiment [6] (at 50.0 µM).

The values are drawn from PubChem BioAssay (NCI).
